Caspase-7 inhib: qHTS Assay for Allosteric/Competitive Inhibitors of Caspase-7; recombinant caspase-7, Ac-DEVD-AFC fluorescence rate; Potency, µM (doses to about 57.5 µM), for inactives: at the highest dose activity change, negative = inhibition, usual class: inhibitors; actives 0.02% (n = 75,000); active = well fitted inhibition curve with a large enough effect in the main read-out, with a control signal flat, not every such curve was filed as active; inconclusive = small, poorly fitted or top-dose-only effect, or a change in a side signal; note: % of control where 0% means no effect
TSHR ag: qHTS Assay for Agonists of the Thyroid Stimulating Hormone Receptor. actives 0.48% (n = 73,000). AID 926, 2007. Potency, µM (top dose mostly 57.1 µM), inactives show top-dose activation, hits mostly activators. Thyrotropin receptor (Homo sapiens), P16473. HEK293-CNG-TSHR cells (CNG channel as cAMP sensor), membrane potential dye, cAMP; active = well fitted activation curve with a large enough effect in the main read-out, with a control signal flat, not every such curve was filed as active; inconclusive = small, poorly fitted or top-dose-only effect, or a change in a side signal; inactive = no such curve, though single readings can be large or run the other way; % of control where 0% means no effect;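 note: the control signal comes from parental cells without the receptor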
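HEK 293 cells stably expressing TSHR and a cAMP-gated CNG channel; parental CNG-only cells as counterscreen. Cells preloaded 60 min with membrane potential dye plus 100 uM RO 20-1724, then compound 30 min; fluorescence read at 590 nm.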
HEK293 cAMP ctrl: qHTS Assay for Agonists of the Thyroid Stimulating Hormone Receptor: Activators of Intracellular cAMP Concentrations in Parental HEK 293; Potency, µM (highest dose often 57.1 µM), without a hit: at the top dose activation, most hits filed as activators; actives 2.5% (n = 73,000); AID 938, 2007; parental HEK293 CNG cAMP sensor, membrane potential fluorescence; note: % of control where 0% means no effect; nearly all actives have a fitted effect of over 55% in size
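Parental HEK 293 cells stably expressing a cAMP-gated CNG channel were loaded with membrane potential dye containing 100 uM RO 20-1724 for 60 min. Compound added for 30 min; depolarization read as fluorescence intensity at 590 nm.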
Caspase-1 inhib: qHTS Assay for Allosteric/Competitive Inhibitors of Caspase-1; Caspase-1 enzyme, Ac-WEHD-AFC fluorogenic rate; Potency, µM (doses to about 57.5 µM), for the others: top-dose activity change, negative = inhibition, hits mostly inhibitors; actives 0.03% (n = 75,000); AID 900, 2007;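 note: plate controls were vehicle for no effect and no substrate for full effect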
Active calls of the source: *; ? = inconclusive; . = no result shown; [ ] = dose if it differs, or a comment. Rows were chosen to be rich in hits. Some 2.6% of all compounds tested hit in one or more screens of this group. Unless noted, calls come from the whole dose curve; as a rule, active = well fitted curve in the direction sought with a large enough effect; inconclusive = small, poorly fitted or top-dose-only effect, or another doubt; inactive = no such curve, though single readings can be large; an effect the other way counts as inactive or inconclusive. Potency is the fitted concentration of half-maximal effect.

SMILES	Caspase-7 inhib	TSHR ag	HEK293 cAMP ctrl	Caspase-1 inhib
CN1CCN(c2ncncc2-c2cccnc2)CC1	-3%	?	?	-1%
CC(=O)NCCNc1ncnc2ccc(-c3ccoc3)cc12	-19%	5%	21%	-11%
Nn1c(SCc2csc(-c3ccccc3)n2)nnc1-c1cccs1	-3%	?	25µM*	-1%
CCCOc1c(OC)cccc1C1CC(=O)Nc2cc3c(cc21)OCCO3 (stereo not given)	-3%	?	16µM*	-1%
O=C(COc1ccc(Cl)cc1Cl)N1CCCCCC1	-1%	?	4µM*	-5%
CCOC(=O)[C@]1(C(NC(=O)OC)c2ccco2)CCCC1=O (stereo not given in full)	2%[11.5 µM]	-1%[11.4 µM]	8%[11.4 µM]	-4%[11.5 µM]
CCCCn1c(=N)n(CC(O)COc2ccccc2)c2ccccc21 (stereo not given)	3%	?	1.3µM*	0%
Cc1cc(Cl)nc(NC(=O)CSc2ccc(Cl)cc2)n1	5%[11.5 µM]	3%[11.4 µM]	27%[11.4 µM]	?
C[C@@]12CCC(=O)C=C1CC[C@H]1[C@@H]2[C@@H](O)C[C@]2(C)[C@@H]1CC[C@@]2(O)C(=O)COC(=O)C1CCCC1	-4%[11.5 µM]	7%[11.4 µM]	11%[11.4 µM]	1%[11.5 µM]
CC(C)CCn1c(N)c(S(=O)(=O)c2cccs2)c2nc3ccccc3nc21	-27%	13µM*	13%	?
Cc1ccc(-n2nnc3c(=O)n(CC(=O)OCc4ccccc4)cnc32)cc1	-10%	?	25µM*	-3%
COC(=O)[C@@]1(Cc2ccc(OC)cc2)[C@H]2c3cc(C(=O)N(C)C)n(Cc4ccccc4)c3C[C@H]2CN1C(=O)c1ccccc1	-5%	?	13µM*	-6%
CC(C)=CCC/C(C)=C/COc1c2occc2cc2ccc(=O)oc12	-6%	.	.	-7%
Cc1cc(N2CCOCC2)nc2cc(O)ccc12	?	?	6.3µM*	.
CCc1ccccc1NC(=O)c1cc2sccc2n1C	-4%	?	32µM*	-3%
CCOc1ccc2[nH]c(=O)c(C(c3nnnn3Cc3ccco3)N3CCC(C)CC3)cc2c1 (stereo not given)	-24%	?	32µM*	-16%
COc1ccc(Cn2nnnc2CN(Cc2cc3cc(C)ccc3[nH]c2=O)C2CCCC2)cc1	-18%	?	25µM*	-2%
CC[C@@]1(O)CC2CN(CCc3c([nH]c4ccccc34)[C@](C(=O)OC)(c3cc4c(cc3OC)N(C)C3[C@@](O)(C(=O)OC)C(OC(C)=O)[C@]5(CC)C=CCN6CC[C@@]43C65)C2)C1 (stereo not given in full)	0%	.	.	-4%
CCOC(=O)c1cc(NC(=O)c2ccoc2C)cc(C(=O)OCC)c1	-2%	.	19%	-1%
N[C@H](COP(=O)(O)O)C(=O)O	.	11%	2%	.
COc1ccccc1N1CCN(C(c2ccc(C)cc2)c2nnnn2C(C)C)CC1 (stereo not given)	0%	?	16µM*	-4%
O=C1c2ccccc2C(=O)N1CCCSc1nc2ccccc2o1	-1%	?	4µM*	-2%
COc1ccccc1-c1cc(C(F)(F)F)nc(N2CCN(c3ccccc3)CC2)n1	1%	9%[11.4 µM]	11%	1%
CCOC(=O)CCC(NC(=O)c1ccc(NCN2C(=O)c3ccccc3C2=O)cc1)C(=O)OCC (stereo not given)	1%	?	0.79µM*	-1%
CCOC(=O)c1cnc(-n2nc(C)cc2C)nc1NC(C)c1ccccc1 (stereo not given)	-1%	?	25µM*	-2%
SMILES	Caspase-7 inhib	TSHR ag	HEK293 cAMP ctrl	Caspase-1 inhib
COc1ccccc1CNc1ncncc1-c1ccccc1OC	-2%	?	10µM*	-1%
O=c1cnc2cnc(Oc3cccc(Cl)c3)nc2n1C1CC1	1%	21%	7%	-4%
c1ccc2c(c1)c1ccccc1n2Cn1c2ccccc2c2ccccc21	-1%[11.5 µM]	4%[11.4 µM]	-2%[11.4 µM]	-2%[11.5 µM]
O=C(CN1C(=O)c2ccccc2C1=O)Nc1ccc(S(=O)(=O)NCC2CCCO2)cc1 (stereo not given)	-2%	-22%	7%	-1%
COc1ccc(NC(=O)C2CCN(c3nc(C)nc4c3CCC4)CC2)cc1	-3%	?	32µM*	0%
CC(=O)OCCN(Cc1ccccc1)Cc1ccc2c(c1)OCO2	-2%	25µM*	29%	-2%
C#CCCCO/N=C1/C[C@@H](O)[C@@H](O)[C@@H]2[C@@H]3C(=O)N(Cc4ccccc4)C(=O)[C@H]3CC[C@@H]12	0%[11.5 µM]	0%[11.4 µM]	-3%[11.4 µM]	-2%[11.5 µM]
CN1CCC[C@H](C(=O)OCC(=O)[C@]2(O)CC[C@@H]3[C@H]4CCC5=CC(=O)CC[C@@]5(C)[C@H]4[C@@H](O)C[C@]32C)C1	-2%[11.5 µM]	-5%[11.4 µM]	-3%[11.4 µM]	2%[11.5 µM]
OC[C@@H]1O[C@@H](n2cnc3cncnc32)[C@@H](O)[C@H]1O	2%	-10%	17%	-2%
COc1ccccc1NS(=O)(=O)c1ccc(C)c(C(=O)NCC2CCCO2)c1 (stereo not given)	-1%	0%	-4%	-3%
OC(CCN1CCCCC1)(c1ccccc1)C1CCCCC1 (stereo not given)	1%	.	.	2%
Cc1cccc(CSc2nncc(=O)[nH]2)c1	0%	22%	21%	-1%
O=C(O)c1ccc(S(=O)(=O)c2ccc3c(c2)C(=O)N(CC2CCCO2)C3=O)cc1 (stereo not given)	-1%	?	20µM*	-2%
COc1ccccc1-n1nc(C(=O)Nc2ccc3c(c2)OCO3)c2ccccc2c1=O	-2%	11%	25%	-1%
O=c1cnc2cnc(N3CCOCC3)nc2n1Cc1ccc(F)cc1	-25%	?	2.5µM*	?
C#CCOC(=O)[C@H](N)CC(N)=O	0%[11.5 µM]	-4%[11.4 µM]	4%[11.4 µM]	1%[11.5 µM]
COc1ccc(-n2nc(C(=O)Nc3ccc4c(c3)OCO4)c3ccccc3c2=O)c(OC)c1	-2%	?	?	1%
C=CCOC(=O)C(C(C)=O)C(NC(=O)OC)c1cccc(C)c1 (stereo not given)	1%[11.5 µM]	-2%[11.4 µM]	-4%[11.4 µM]	-1%[11.5 µM]
Cn1c(=O)c(C(=O)c2ccccc2)nc2ccccc21	-5%	7%	6%	-5%
O=C(O)c1cccc(N=Nc2c(S(=O)(=O)O)ccc3c2C(=O)c2ccccc2C3=O)c1O	-8%[11.5 µM]	?	?	-1%[11.5 µM]
N#Cc1ccc(CN2CCCC3(CCN(S(=O)(=O)c4ccccc4)CC3)C2)cc1	-4%	?	13µM*	-6%
CCOC(=O)OCC1OC(c2ccc(C(C)=O)cc2)C=CC1Oc1ccc(-c2ccccc2)cc1 (stereo not given)	1%[11.5 µM]	0%[11.4 µM]	-4%[11.4 µM]	0%[11.5 µM]
COc1ccc(C2C(C(=O)Nc3cc(C)on3)c3ccccc3C(=O)N2C)cc1 (stereo not given)	0%	?	?	0%
COc1ccc(CNc2nc(-c3cccc(C#N)c3)nc3ccccc23)c(OC)c1	-8%	?	?	-7%

High-throughput results deposited in PubChem BioAssay by National Center for Advancing Translational Sciences (NCATS).
